High-throughput results deposited in PubChem BioAssay by National Center for Advancing Translational Sciences (NCATS).
Hits are enriched below; roughly 7.3% of the tested compounds scored in any of these assays.
SMN2 splice up – qHTS Assay for Enhancers of SMN2 Splice Variant Expression; HEK293 SMN2-luciferase splicing reporter, luminescence, 30-36 h; Potency, µM (top dose mostly 46.1 µM), inactives show top-dose activity change, positive = activation, most hits filed as activators; actives 2.8% (n = 210,000); note: % of control where 0% means no effect; nearly all actives have a fitted effect of over 55% in size
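HEK293 cells carry an SMN2 minigene-luciferase reporter in which exon 7 inclusion puts luciferase in frame. Cells were seeded at 2000 cells/well, attached for 10-12 hours, then exposed to compounds for 30-36 hours at 37C before ONE-Glo luminescence.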
NPC1 promoter act – qHTS Assay for NPC1 Promoter Activators | Huh7 NPC1 promoter luciferase reporter, 24 h | Potency, µM (titrated, usually from 9.22 µM), inactives show at the highest dose activation, hits mostly activators | actives 2.4% (n = 320,000) | AID 485313, 2010; note: % of control where 0% means no effect; nearly all actives have a fitted effect of over 60% in size
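Cells: Huh7 expressing luciferase under the NPC1 promoter, 1500/well. Seeded 2 h, compound added, incubated 24 h at 37 °C. Luciferase reagent, 10 min ambient, then luminescence.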
uPA generation – qHTS for Inhibitors of Cell Surface uPA Generation. cell surface uPA generation assay, qHTS. Potency, µM (series often up to 38.3 µM), inactives show at the highest dose activity change, negative = inhibition, hits mostly inhibitors. actives 0.31% (n = 330,000). AID 540303, 2011; active = well fitted inhibition curve with a large enough effect; inconclusive = small, poorly fitted or top-dose-only effect; inactive = no such curve, though single readings can be large or run the other way; tested in mouse RAW 264.7 cells; note: % is set by controls: 0 for no effect and ±100 for the full control effect; nearly all actives have a fitted effect of over 55% in size
ELG1 genotoxic – qHTS screen for small molecules that induce genotoxicity in human embryonic kidney (HEK293T) cells expressing luciferase-tagged ELG1; HEK293T ELG1-luciferase reporter, luminescence, 16 h; Potency, µM (highest dose often 46 µM), inactives show at the top dose activity change, positive = activation, hits mostly activators; actives 1.3% (n = 330,000); AID 504466, 2011; note: % of control where 0% means no effect; nearly all actives have a fitted effect of over 60% in size
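ELG1-luciferase HEK293T cells, 2,000/well; compound pinned in; 16 hr, 37 °C, 5% CO2; ONE-Glo, 30 min RT; luminescence on CCD imager.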
Rab9 promoter act – qHTS Assay for Rab9 Promoter Activators | Huh7 Rab9 promoter-luciferase reporter, luminescence, 24 h | Potency, µM (highest dose often 9.22 µM), for the others: at the top dose activation, negative = inhibition, hits mostly activators | actives 2.8% (n = 320,000); note: % of control where 0% means no effect; nearly all actives have a fitted effect of over 60% in size
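Using Huh7 cells stably transfected with Rab9 promoter–luciferase, compounds were incubated 24 h at 37 °C, 5% CO2; luciferase luminescence was read 10 min after reagent addition.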
FLuc modulator – qHTS profiling assay for firefly luciferase inhibitor/activator using purifed enzyme and Km concentrations of substrates (counterscreen for miR-21 project); Luciferin 4-monooxygenase (Photinus pyralis), P08659; actives 6.9% (n = 360,000); Potency, µM (series often up to 57.5 µM), for the others: at the top dose activity change, negative = inhibition, most hits filed as inhibitors; purified FLuc, Km substrates, luminescence inhibition;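 note: plate controls were vehicle for no effect and reference inhibitor for full effect; nearly all actives have a fitted effect of over 55% in size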
Target sequence (P08659 whole entry, looked up): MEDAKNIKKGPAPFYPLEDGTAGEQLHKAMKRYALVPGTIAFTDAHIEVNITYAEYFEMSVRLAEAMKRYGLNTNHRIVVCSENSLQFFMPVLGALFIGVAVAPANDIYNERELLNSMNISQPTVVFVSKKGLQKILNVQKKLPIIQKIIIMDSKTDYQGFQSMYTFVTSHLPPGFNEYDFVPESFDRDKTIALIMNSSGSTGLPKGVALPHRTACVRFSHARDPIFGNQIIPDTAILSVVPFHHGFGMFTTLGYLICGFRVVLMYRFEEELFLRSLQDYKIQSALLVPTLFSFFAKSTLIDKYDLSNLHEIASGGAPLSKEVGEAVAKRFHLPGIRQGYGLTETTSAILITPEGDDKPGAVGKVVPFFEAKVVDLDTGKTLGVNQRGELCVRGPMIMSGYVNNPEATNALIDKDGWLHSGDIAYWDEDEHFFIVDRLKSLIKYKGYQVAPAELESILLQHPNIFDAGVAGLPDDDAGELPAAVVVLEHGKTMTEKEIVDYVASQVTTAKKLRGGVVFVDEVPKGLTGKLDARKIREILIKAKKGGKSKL
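Biochemical qHTS of compounds, final roughly 60 µM downward over six points, against 10 nM purified firefly luciferase using Km concentrations of substrates (10 uM D-luciferin, 10 uM ATP) in Tris acetate pH 7.5 buffer; luminescence output.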
Starred values were filed as active, the others as inactive; ? = inconclusive; . = no result given; [ ] = dose if it differs, or a comment. Unless noted, calls come from the whole dose curve; as a rule, active = well fitted curve in the direction sought with a large enough effect; inconclusive = small, poorly fitted or top-dose-only effect, or another doubt; inactive = no such curve, though single readings can be large; an effect the other way counts as inactive or inconclusive. Potency is the fitted concentration of half-maximal effect.

SMILES	SMN2 splice up	NPC1 promoter act	uPA generation	ELG1 genotoxic	Rab9 promoter act	FLuc modulator
C(=N\Nc1nn[nH]n1)/c1ccccc1	-5%	-1%	8%	3%	0%	-1%
COc1cccc2cc(-c3nnc(Nc4ccccc4C)s3)c(=O)oc12	.	.	.	.	.	0.34µM*
CCc1ccc2nc3n[nH]c(N)c3cc2c1	?	?	-13%	13µM*	2.8µM*	4.8µM*
C=Cc1ccc(Cn2nc(-c3ccc(C)c(S(=O)(=O)N(CC)CC)c3)ccc2=O)cc1	.	.	.	.	.	-2%
COc1ccccc1C(=O)NCCn1cc(SCc2ccc(C)cc2)c2ccccc21	-42%	.	.	.	.	-2%
N#C/C(=N\Nc1ccc(Cl)cc1)C(=N)N1CCCCCC1	3.5µM*	0.4µM*	-11%	1.8µM*	0.32µM*	0.95µM*
O=C(/C=C/c1ccco1)Nc1ccccc1C(=O)Nc1cccc(C(=O)O)c1	.	2%	-3%	4%	1%	3µM*
Cc1cc(O)c(/C=N/Nc2ccccc2Cl)c(=O)o1	-1%	?	1%	?	30%	?
O=C(O)/C(=C\c1ccc(-c2ccccc2[N+](=O)[O-])o1)c1ccccc1	.	1%	-5%	4%	6%	21µM*
Cc1ccc(NC(=O)Nc2ccc3c(c2)OCO3)c(Br)c1	.	?	4%	18µM*	?	?
O=C(NCCNC(=O)c1ccccc1)c1ccccc1	.	-2%	7%	3%	2%	0%
COc1ccc(/C=C(/C#N)C(=O)Nc2ccccc2C)cc1C(=O)O	5%	0%	2%	2%	-3%	-7%
Nn1cnnc1SCC(=O)Nc1ccc(C2CCCCC2)cc1	?	3.5µM*	-12%	?	?	5.4µM*
CC(C)N(Cc1nc(-c2ccc(Cl)cc2)no1)C(=O)c1ccco1	-26%	.	.	.	.	-6%
Cc1ccc(-n2nc(C(=O)N3CCN(c4cccc(C(F)(F)F)c4)CC3)c3c4ccccc4n(C)c3c2=O)cc1	-12%	.	.	.	.	0%
Cc1ccc(Cl)cc1N1CCN(CCNC(=O)Nc2ccccc2Cl)CC1	9%	.	.	.	.	4%
Cc1nn(-c2ccc(Cl)cc2Cl)c(=O)c2ccccc12	-16%	-7%	7%	-1%	-1%	6%
Cc1ccc(-n2c(=O)c3c(C)c(C)sc3n(CC(=O)NCc3ccccc3)c2=O)cc1C	1%	.	.	.	.	-1%
O=C(NCCc1ccccc1Cl)c1sc2ncccc2c1-n1cccc1	.	.	.	.	.	1%
NC1=NC(=O)C(=Cc2ccccc2)S1	.	.	-9%	.	.	.
CCOc1ccccc1N1CC(c2nc3ccccc3n2CCCOc2ccc(OC)cc2)CC1=O (centres undefined)	?	.	.	.	.	13µM*
c1ccc(Oc2cccc(OCCn3cncn3)c2)cc1	0%	0%	2%	10%	6%	?
CSc1nc(-c2ccccc2)c(C#N)c(=O)[nH]1	.	0%	1%	-2%	-3%	-1%
O=C(COc1ccccc1)NCCSc1ccccc1	21%	?	0%	21µM*	12%	27µM*
O=C(c1cnccn1)N1CCC[C@@]2(CCN(Cc3cc(C(F)(F)F)cc(C(F)(F)F)c3)C2)C1	1%	.	.	.	.	.
SMILES	SMN2 splice up	NPC1 promoter act	uPA generation	ELG1 genotoxic	Rab9 promoter act	FLuc modulator
COc1ccc2cc3cc(C(=O)NCCCN4CCc5ccccc5C4)sc3nc2c1	16µM*	?	-2%	7%	4.5µM*	9.5µM*
Cc1ccc(NC(=O)CSCC(=O)NCc2ccco2)cc1	.	-8%	-2%	0%	-4%	1%
COCC(C)n1c(C)cc(C(=O)CSc2ccc(NC(C)=O)cc2)c1C (centres undefined)	-40%	?	-1%	7.9µM*	?	-19%
COc1ccc(-n2cc(CNCCc3cscn3)c(-c3ccccc3Cl)n2)cc1	.	-1%	-1%	-2%	0%	24µM*
COc1ccc(Cn2ccc3nc(C)c(C(=O)N4CCN(c5cccc(OC)c5)CC4)cc3c2=O)cc1	.	.	.	.	.	-2%
Cn1nc(C(F)(F)F)c(-c2ccc(Br)cc2)c1NC(=O)c1ccco1	.	0%	-23%	-6%	-13%	6%
O=C(CSc1nccn1Cc1ccc2c(c1)OCO2)Nc1ccccc1F	.	.	.	.	.	6%
CCCCOC(=O)n1c(=S)oc2cc(Cl)ccc21	-11%	0%	0%	1%	-6%	17µM*
Cc1sc(NC(=S)NC(=O)C2CCCCC2)c(C(N)=O)c1C	?	3%	-13%	4%	21%	-13%
Cc1ccc2nc(N3C(=O)C(O)=C(C(=O)c4ccco4)C3c3cccs3)sc2c1 (centres undefined)	0%	-3%	-15%	12%	16%	17µM*
CCCOc1ccc(C(=O)Nc2ccc(S(=O)(=O)Nc3onc(C)c3C)cc2)cc1	-24%	3%	-3%	17%	2%	8.5µM*
COc1ccc(O)c(/C=N/n2c(-c3ccco3)csc2=Nc2cccnc2)c1	-13%[1.84 µM]	-2%	4%	2%	2%	-2%
Cc1cccc(CNc2ncnc3ccc(-c4c(C)noc4C)cc23)c1	5.6µM*	.	.	.	.	.
O=C(O)c1ccc(N=C2NC(=O)C(CO)(CO)S2)cc1	.	-6%	-18%	-2%	3%	-1%
COc1ccc(/C=N/NC(=O)c2sccc2C)c2ccccc12	.	.	-3%	.	.	.
O=C(NCC1CCCO1)c1ccccc1-c1nc(-c2ccc(Cl)cc2)no1 (centres undefined)	-4%	3%	-7%	-7%	-6%	15µM*
O=C(/C=C/Nc1ccc(F)c(F)c1)c1cccs1	.	3.2µM*	?	?	2.5µM*	0.95µM*
Cc1ccc(S(=O)(=O)N2CCOCC2)cc1C(=O)OCc1nnc(-c2ccccc2)o1	.	1%	-4%	-2%	4%	-19%
O=C(NCc1cccc(Cl)c1)NCc1noc2ccccc12	.	.	.	.	.	-11%
COc1cc(C(=O)NCCc2sc(-c3ccc(C)cc3)nc2C)cc(OC)c1OC	.	.	.	.	.	-17%
c1ccc2[nH]c(CSc3nccs3)nc2c1	?	14%	-8%	9%	14%	?
Oc1ccc(Nc2nc(-c3cccnc3)cs2)cc1	.	21%	-6%	?	1%	9.5µM*
